# Only some compounds are listed: those with a hit (about 5.9% of all), similar ones and a draw of the others.
# ALR H2O2 inh = inhibitors of human ALR sulfhydryl oxidase, primary screen, biochemical, H2O2 detection, HRP-luminol luminescence, single point; inhibition, % (no concentration beside the values); FAD-linked sulfhydryl oxidase ALR (Homo sapiens), P55789; AID 485317, 2010; hit rate 3.8% among 290,000; purified ALR, DTT oxidation;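 active means mean replicate inhibition above about 79%, with every replicate also reaching it, limit read from the data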
# Target sequence (P55789 whole entry, looked up): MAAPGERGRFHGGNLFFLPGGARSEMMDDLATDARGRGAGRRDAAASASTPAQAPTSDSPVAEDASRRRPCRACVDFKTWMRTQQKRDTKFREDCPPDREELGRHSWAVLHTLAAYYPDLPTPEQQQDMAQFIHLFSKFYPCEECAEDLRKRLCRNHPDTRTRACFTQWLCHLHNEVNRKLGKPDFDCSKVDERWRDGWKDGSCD
# PRMT1 FP inh = PRMT1 methyltransferase inhibitors, primary screen, biochemical, fluorescence polarization; Protein arginine N-methyltransferase 1 (Homo sapiens), Q99873; recombinant PRMT1, activity-based probe fluorescence polarization; inhibition, % at 2.79 µM; hit rate 1.3% among 370,000;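 active means inhibition above about 21% made by adding two undisclosed values, limit read from the data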
# Rtt109 Vps75 = inhibitors of C. albicans Rtt109/Vps75 HAT, primary screen, biochemical, ThioGlo CoA-SH fluorescence, plate reader. hit rate 0.16% among 330,000. inhibition, % at 34.9 µM. AID 540336, 2011. purified Rtt109/Vps75, 4 h. Histone acetyltransferase RTT109 (Candida albicans (strain SC5314 / ATCC MYA-2876)), …;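 active means inhibition of at least 50% in every replicate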
# Target sequence (Q5AAJ8 whole entry, looked up): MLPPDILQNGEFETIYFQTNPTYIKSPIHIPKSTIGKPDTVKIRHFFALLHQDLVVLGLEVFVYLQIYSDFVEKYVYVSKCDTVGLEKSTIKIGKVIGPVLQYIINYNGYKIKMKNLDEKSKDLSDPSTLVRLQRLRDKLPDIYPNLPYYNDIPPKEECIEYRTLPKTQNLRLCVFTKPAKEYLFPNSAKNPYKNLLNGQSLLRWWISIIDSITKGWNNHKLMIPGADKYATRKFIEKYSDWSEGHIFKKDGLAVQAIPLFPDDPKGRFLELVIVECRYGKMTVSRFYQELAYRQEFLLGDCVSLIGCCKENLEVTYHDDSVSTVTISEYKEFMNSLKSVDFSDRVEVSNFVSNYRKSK
# rCAG binder = binders of r(CAG) RNA repeats, primary screen, biochemical, fluorescence | r(CAG) RNA repeat, TO-PRO-1 dye displacement fluorescence | inhibition, % at 3 µM | hit rate 1.3% among 370,000 | AID 651821, 2012;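 active means inhibition above the plate cutoff, the mean of all test compounds on that plate plus 3 SD, cut at about 35% in these data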;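 further: 0% = DMSO alone and 100% = 100 µM mitoxantrone as full dye displacement; higher means more dye released from RNA so lower well fluorescence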
# ABHD5 PLIN5 PPI = ABHD5-PLIN5 interaction inhibitors, primary screen, cell lysate, split luciferase complementation, luminescence | Perilipin-5 (Homo sapiens) + 1-acylglycerol-3-phosphate O-acyltransferase ABHD5 (Homo … | Split G. princeps luciferase complementation, 4 h | inhibition, % at 4 µM | hit rate 0.78% among 360,000 | AID 602281, 2012;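 active means inhibition above the mean inhibition across every tested compound plus 3 SD, cut at about 22% in these data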;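 further: 0% = DMSO only wells and the 100% control is not disclosed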
# LANA-H2B inh = blockers of LANA interaction with H2A/H2B – biochemical, FP readout, HTS, primary screen; inhibition, % (test concentration not listed); cell-free LANA-H2A/H2B peptide, fluorescence polarization; AID 2629, 2010; hit rate 0.6% among 320,000; in the data active means inhibition mostly above about 10%, no sharp cut-off; inactive means mostly below about 6.7%
# * = called active by the depositor; ? = inconclusive; · = not tested or not shown; + = active, no number.
SMILES,ALR H2O2 inh,PRMT1 FP inh,Rtt109 Vps75,rCAG binder,ABHD5 PLIN5 PPI,LANA-H2B inh
CCOC(=O)N1CCC(NC(=O)CSCc2nc(-c3ccc(OCC)cc3)oc2C)CC1,99.2*,-0.4,12.5,-10.3,-2.7,2.6
O=C(NCC1CCCO1)c1ccc2c(c1)N(Cc1ccc(F)cc1)CCS2 (centres undefined),98.6*,6.0,-34.9,-1.3,-9.7,-3.2
O=C(/C=C/c1ccc(Br)cc1)NC(=O)c1ccccc1O,0.2,1.6,-7.0,27.4,-3.3,2.6
O=C(CCC(=O)N(CC(=O)NC1CCCC1)Cc1ccc(F)cc1)Nc1nccs1,-3.4,6.9,10.2,-2.3,5.3,-3.8
Nc1ccccc1N=Nc1ccccc1N,87.5*,4.2,3.9,-6.8,1.8,-3.7
COCCNC(=S)NCc1ccc2[nH]c3c(c2c1)CCCC3,94.1*,-4.7,-3.6,5.2,3.2,-2.9
O=C(NC1CCCCC1)C(C1CC1)n1c(=O)c(-c2ccccc2)nc2ccccc21 (centres undefined),·,2.8,·,0.3,-4.8,·
Cn1cnnc1SCC(=O)Nc1ccc(S(N)(=O)=O)cc1,93.5*,5.6,?,-3.0,7.2,-1.2
CCN(CC(=O)NCc1ccc(Cl)cc1)C(=O)c1ccc(C#N)cc1,-13.7,-2.5,-0.7,8.9,4.7,-2.1
CC(=O)Nc1c(-c2ccc(C(F)(F)F)cc2)nc2ncccn12,·,-3.1,·,1.0,·,·
Cc1ccc(S(=O)(=O)N2C[C@]3(O)C[C@@H]4C(=O)N(c5ccccc5)C(=O)[C@@H]4C[C@]3(OC(=O)NC3CCCC3)C2)cc1,·,0.9,·,4.1,1.8,·
CC(C)CCNC(=O)COC(=O)/C=C/c1ccc2ccccc2n1,96.7*,-3.8,-3.9,-2.3,-2.2,-0.5
CCC1C(C#N)=C(SCC(N)=O)NC2=C1C(=O)CC(C)(C)C2 (centres undefined),96.6*,-0.3,·,-1.9,-4.0,3.5
O=C(Nc1ccc(O)c(-c2nc3ccccc3s2)c1)c1cc(=O)c2ccccc2o1,-6.9,-5.3,56.0*,2.6,6.5,-4.3
CCc1nnc(NC(=O)CSc2nnnn2C)s1,99.1*,-0.5,3.5,0.4,1.1,-0.9
COC(=O)c1cc(-c2ccc(C)cc2)c(=O)n2c1CCC2,·,1.9,·,4.5,·,·
CCCCn1c(N)c(N(CCC(C)C)C(=O)COC(=O)c2ccc3ccccc3c2)c(=O)[nH]c1=O,·,-1.1,21.4,3.6,2.5,·
Cc1ccc(NC2CCCCC2NS(=O)(=O)c2ccccc2)c(C)c1 (centres undefined),85.8*,0.8,6.7,0.8,-9.4,4.1
CCOC(=O)c1oc2cccc(O)c2c1CN(Cc1ccccc1)C(C)=O,85.2*,-3.4,7.1,-1.9,-5.5,4.3
O=C(NCCNC(=O)c1ccccn1)c1ccccc1,94.8*,0.1,-3.7,-1.4,1.9,2.8
COc1ccc(C(=O)C2(C(=O)NCc3ccccc3)CC(c3ccccc3C(F)(F)F)=NO2)cc1 (centres undefined),·,1.0,·,5.0,·,·
COc1ccc(N(CC(=O)NCc2ccco2)S(=O)(=O)c2ccc(C)cc2)cc1OC,·,1.6,5.4,-0.9,-2.5,2.9
N#Cc1ccccc1NC(=O)C1SC(=Nc2ccccc2)C(C(=O)Nc2ccc(Cl)cc2)=C1N (centres undefined),1.7,0.8,-9.8,37.4*,-11.3,5.3
CN(C)c1ccc(NC(=O)N2CCOCC2)cc1,99.0*,7.8,1.7,-1.1,-8.7,-12.4
O=S(=O)(C=C(c1ccccc1)c1ccccc1)c1ccccc1,7.8,0.4,-2.1,-4.9,-1.2,15.4*
SMILES,ALR H2O2 inh,PRMT1 FP inh,Rtt109 Vps75,rCAG binder,ABHD5 PLIN5 PPI,LANA-H2B inh
COc1cccc(-c2nnc(SCC(=O)Nc3cccc4ccccc34)n2Cc2ccco2)c1,·,17.3,·,5.7,·,·
COc1ccc(C(=O)NCc2ccc3c(c2)cc(C)n3C)cc1OC,-6.1,24.3*,6.9,5.3,10.6,-0.3
COc1ccc(NC2CCCN(C(=O)c3ccc4[nH]c(C)c(C)c4c3)C2)cc1 (centres undefined),87.7*,-1.4,-1.9,6.6,-5.2,-0.1
CCN1C(=O)CC(N2CCC(c3nc4ccccc4[nH]3)CC2)C1=O (centres undefined),-34.2,-4.3,8.4,0.4,-1.1,-1.7
COc1cc(/C=N/N(C)C)cc(Br)c1O,·,5.5,31.2,-1.1,6.5,-2.9
C[C@H]1[C@@H](NC(=O)c2ccc(C(F)(F)F)cc2)CC[C@@]23CCCN2C(=O)CCC[C@@H]13,·,-1.5,·,·,·,·
N#Cc1cc(-c2ccccc2)oc1NC(=O)c1ccccc1,78.8*,-1.1,2.0,6.5,-4.7,-1.7
COc1ccc(C2Nc3ccccc3C(=O)N2Cc2ccco2)cc1COc1ccccc1F (centres undefined),-2.7,6.1,-2.0,12.8,23.1*,-4.7
CCc1c(C)[nH]n(-c2nc(-c3cccc([N+](=O)[O-])c3)cs2)c1=O,24.1,-0.1,6.3,7.7,-5.3,-0.3
C[C@H]1[C@@H](NC(=O)c2ccc(Cl)c(C(F)(F)F)c2)CC[C@@]23CCCN2C(=O)CCC[C@@H]13,·,-1.2,·,·,·,·
COC(=O)c1cccc(N2C(=O)C(Cl)=C(N3CCOCC3)C2=O)c1,·,12.9,115.2*,2.8,10.6,-1.7
CC(C)C[C@H](NC1(C(=O)NC2CCCCC2)CCOCC1)C(=O)NCC(c1ccccc1)c1ccccc1,·,2.9,·,·,·,·
COCCNC(=O)COc1ccc(Nc2ccccc2)cc1,98.8*,1.6,4.5,-1.3,-3.8,-3.3
Cc1ccc(C)c(NC(=O)CCC(=O)N/N=C/c2cc([N+](=O)[O-])ccc2O)c1,7.2,-2.4,12.1,9.1,1.6,-1.4
CCN(CC)C(=O)Oc1ccc2c(c1)O/C(=C\c1ccco1)C2=O,-3.7,16.3,13.0,18.8,1.3,-4.1
OC[C@@H](O)C(O)[C@@H](O)CO (some centres undefined),·,20.8,·,3.3,1.3,·
Cc1ccc(NC(=O)CSc2nncc3ccccc23)cc1,99.1*,-0.1,6.2,1.7,2.2,4.1
Cc1ccc(NC(=O)CCC(=O)N/N=C/c2ccc(O)cc2)cc1,95.0*,-1.3,-2.6,0.9,3.1,3.0
Cc1ccc(NC(=O)CCNC(=O)c2ccccc2Cl)cc1S(=O)(=O)N1CCCCCC1,·,-0.8,5.2,1.0,-2.2,-1.3
Cc1ccc(N2C(=O)CSC2c2cccnc2)cc1F (centres undefined),99.5*,4.7,2.4,2.3,-1.6,-1.5
O=C1CCCC[C@@H](O)[C@H](O)C[C@H](c2ccccc2)O1,·,2.9,·,0.4,-4.9,·
O=C(CSCc1ccc(Cl)cc1)NCCSCc1ccco1,31.9,23.5*,-3.6,-1.4,0.4,3.1
CC1(C)OC(C)(C)/C(=C/Nc2ccc(O)cc2)C1=O,99.1*,18.3,21.6,7.6,-10.2,0.4
